# Results reported in PubChem BioAssay.
# Active and inactive are the calls of the source.
# Assays:
# [1] = target: Albumin (Bos taurus) (UniProt P02769); assay: bovine serum albumin binders on microarray, profiling panel, artefact control for SMM control protein annotation, biochemical, small-molecule microarray, Alexa647 label, 635/667 nm fluorescence (AID 1118); details: BSA-A647 binding, fluorescence 635 nm, higher = more signal;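 further: score merges 667 nm emission intensity and signal-to-noise per printed compound spot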
# Albumin (Bos taurus), sequence (P02769 whole entry, looked up): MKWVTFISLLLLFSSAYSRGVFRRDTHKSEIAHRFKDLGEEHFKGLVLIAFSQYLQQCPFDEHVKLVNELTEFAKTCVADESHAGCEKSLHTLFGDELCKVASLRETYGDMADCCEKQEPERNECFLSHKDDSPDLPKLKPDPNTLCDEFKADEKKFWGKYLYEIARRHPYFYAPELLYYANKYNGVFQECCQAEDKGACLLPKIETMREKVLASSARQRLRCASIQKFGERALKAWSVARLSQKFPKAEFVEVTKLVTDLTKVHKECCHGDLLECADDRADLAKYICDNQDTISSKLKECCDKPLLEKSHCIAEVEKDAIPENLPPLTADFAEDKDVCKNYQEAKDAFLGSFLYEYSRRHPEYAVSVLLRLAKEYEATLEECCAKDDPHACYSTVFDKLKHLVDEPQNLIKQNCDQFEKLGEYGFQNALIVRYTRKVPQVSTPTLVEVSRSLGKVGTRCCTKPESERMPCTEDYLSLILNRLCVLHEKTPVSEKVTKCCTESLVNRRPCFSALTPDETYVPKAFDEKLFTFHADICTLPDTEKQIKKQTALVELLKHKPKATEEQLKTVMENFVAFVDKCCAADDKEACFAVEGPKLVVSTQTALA
# [2] = small-molecule microarray binders of probe aXIP, primary screen, biochemical, NeuroSMM set, 635/667 nm fluorescence (AID 1119); details: higher = more signal, called active from +8 up or from −8 down;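 further: probe is the protein aXip251-270 applied at 1 µg/mL to compound-printed slides; binding of probe to printed compounds measured as 667 nm fluorescence plus signal to noise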
# [3] = small-molecule binders of probe aNOTCH3, primary screen, biochemical, small-molecule microarray, 635/667 nm fluorescence (AID 1120); details: higher = more signal;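 further: probe is a biotin-tagged antibody raised against NOTCH3 rather than NOTCH3 protein; score merges spot fluorescence near 667 nm with spot signal to noise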
# [4] = small-molecule binders of probe aNOTCH2, primary screen, biochemical, small-molecule microarray, 635/667 nm fluorescence (AID 1121); details: higher = more signal;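 further: score merges feature fluorescence read at 667 nm with its signal to noise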
# [5] = target: Carbonic anhydrase 2 (Homo sapiens) (UniProt P00918); assay: CAII small-molecule binders, profiling panel, biochemical, small-molecule microarray, Alexa647-labelled CAII (AID 1122); details: CAII-A647 binding fluorescence, higher = more signal
# [6] = COS7 lysate on small-molecule microarray, probe aHis, 635 nm (AID 1123); details: COS7 cell lysate, fluorescence, higher = more signal;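 further: z-score combines 667nm fluorescence intensity with signal-to-noise per printed compound spot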
# [7] = compound binding in COS7 lysate, probe aLAP1, primary screen, cell lysate, small-molecule microarray (AID 1124); details: probe aLAP1, fluorescence, higher = more signal;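 further: lysate comes from COS7 cells expressing LAP1 and is applied at 0.3 µg/mL; score merges spot fluorescence near 667 nm with signal-to-noise over triplicate slides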
# [8] = test system: Sam68 (KHDRBS1); assay: Sam68 small-molecule binders, primary screen, biochemical, small-molecule microarray, 635 nm fluorescence (AID 1125); details: small-molecule microarray binding, higher = more signal;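 further: score merges 667 nm channel intensity with signal to noise over triplicate slides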
# [9] = test system: Chordin-like protein 2 (CHRDL2); assay: CHRDL2 small-molecule binders, primary screen, biochemical, small-molecule microarray, 635 nm fluorescence (AID 1126); details: small-molecule microarray binding, fluorescence 635 nm; higher = more signal;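 further: printed compound slides probed with Chrdl2 protein at 4 µg/mL for 1 h at 4 C; score merges 667 nm emission intensity with signal to noise over three replicate slides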
# [10] = target: Concanavalin-A (Canavalia ensiformis) (UniProt P02866); assay: ConA small-molecule binders, primary screen, artefact control for SMM control protein annotation, biochemical, small-molecule microarray, Alexa647 label, 635 nm (AID 1127); details: ConA-A647 binding fluorescence, higher = more signal;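 further: z combines 667 nm emission intensity with signal-to-noise across three replicate slides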
# Concanavalin-A (Canavalia ensiformis), sequence (P02866 whole entry, looked up): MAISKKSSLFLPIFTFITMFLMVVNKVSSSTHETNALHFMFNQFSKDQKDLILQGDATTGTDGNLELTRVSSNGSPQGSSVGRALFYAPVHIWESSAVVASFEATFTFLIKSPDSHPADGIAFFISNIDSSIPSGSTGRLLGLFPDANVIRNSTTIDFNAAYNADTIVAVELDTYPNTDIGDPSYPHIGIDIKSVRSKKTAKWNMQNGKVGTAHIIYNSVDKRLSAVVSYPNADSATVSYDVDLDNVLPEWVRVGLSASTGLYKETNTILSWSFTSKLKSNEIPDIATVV
# [11] = anti-His antibody binders, primary screen, artefact control for SMM control protein annotation, biochemical, small-molecule microarray, 635 nm fluorescence (AID 1128); details: anti-His Alexa647 antibody binding, higher = more signal;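 further: score merges feature fluorescence with signal-to-noise for each printed compound spot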
# [12] = test system: Human papillomavirus type 1a E7 protein (residues 1-88); assay: HPV1a E7 small-molecule binders, primary screen, biochemical, small-molecule microarray, residues 1-88, 635 nm (AID 1129); details: small-molecule microarray binding, fluorescence 635 nm; higher = more signal
# [13] = target: Focal adhesion kinase 1 (Homo sapiens) (UniProt Q05397); assay: small-molecule microarray binders of FAK, primary screen, biochemical, 635/667 nm fluorescence, BSA, DTT (AID 1130); details: PTK2 binding, 635 nm fluorescence, higher = more signal;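 further: composite of spot emission at 667 nm and signal to noise over triplicate slides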
# Focal adhesion kinase 1 (Homo sapiens), sequence (Q05397 whole entry, looked up): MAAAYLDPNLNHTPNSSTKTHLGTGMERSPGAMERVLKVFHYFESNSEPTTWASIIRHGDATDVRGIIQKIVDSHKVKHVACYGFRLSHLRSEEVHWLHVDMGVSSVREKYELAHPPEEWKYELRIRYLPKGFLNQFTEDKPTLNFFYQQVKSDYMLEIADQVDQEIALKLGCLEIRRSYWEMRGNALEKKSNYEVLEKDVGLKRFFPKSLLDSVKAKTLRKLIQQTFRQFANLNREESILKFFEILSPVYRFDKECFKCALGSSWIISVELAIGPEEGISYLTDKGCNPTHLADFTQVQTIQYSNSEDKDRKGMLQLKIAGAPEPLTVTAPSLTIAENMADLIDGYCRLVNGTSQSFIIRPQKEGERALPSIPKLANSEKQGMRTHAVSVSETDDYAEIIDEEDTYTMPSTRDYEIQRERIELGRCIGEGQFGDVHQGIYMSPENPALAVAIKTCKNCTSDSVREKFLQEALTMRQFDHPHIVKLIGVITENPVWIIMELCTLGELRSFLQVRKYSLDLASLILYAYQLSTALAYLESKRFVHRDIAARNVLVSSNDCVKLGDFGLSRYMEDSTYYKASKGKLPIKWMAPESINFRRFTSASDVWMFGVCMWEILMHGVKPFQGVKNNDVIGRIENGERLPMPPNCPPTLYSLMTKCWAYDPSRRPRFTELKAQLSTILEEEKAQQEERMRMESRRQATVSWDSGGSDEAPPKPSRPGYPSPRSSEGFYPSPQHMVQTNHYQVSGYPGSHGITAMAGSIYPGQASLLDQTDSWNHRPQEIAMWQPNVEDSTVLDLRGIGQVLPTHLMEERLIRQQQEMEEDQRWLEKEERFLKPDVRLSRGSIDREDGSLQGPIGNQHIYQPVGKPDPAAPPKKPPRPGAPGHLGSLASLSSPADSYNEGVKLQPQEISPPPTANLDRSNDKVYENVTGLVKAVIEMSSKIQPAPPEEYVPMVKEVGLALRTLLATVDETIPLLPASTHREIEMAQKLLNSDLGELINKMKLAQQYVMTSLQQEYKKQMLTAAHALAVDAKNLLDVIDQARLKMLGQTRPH
# [14] = test system: Fibrinogen (Alexa647-labelled); assay: fibrinogen binders on compound microarrays, profiling panel, artefact control for SMM control-protein annotation, biochemical, small-molecule microarray, 635/667 nm fluorescence (AID 1131); details: fibrinogen-A647 binding fluorescence, higher = more signal;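 further: z-score merges 667 nm fluorescence with per-spot signal-to-noise over triplicate slides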
# [15] = target: Follistatin (Homo sapiens) (UniProt P19883); assay: follistatin binders on small-molecule microarrays, primary screen, biochemical, small-molecule microarray, 635/667 nm fluorescence (AID 1132); details: FST binding, 635 nm fluorescence, higher = more signal
# Follistatin (Homo sapiens), sequence (P19883 whole entry, looked up): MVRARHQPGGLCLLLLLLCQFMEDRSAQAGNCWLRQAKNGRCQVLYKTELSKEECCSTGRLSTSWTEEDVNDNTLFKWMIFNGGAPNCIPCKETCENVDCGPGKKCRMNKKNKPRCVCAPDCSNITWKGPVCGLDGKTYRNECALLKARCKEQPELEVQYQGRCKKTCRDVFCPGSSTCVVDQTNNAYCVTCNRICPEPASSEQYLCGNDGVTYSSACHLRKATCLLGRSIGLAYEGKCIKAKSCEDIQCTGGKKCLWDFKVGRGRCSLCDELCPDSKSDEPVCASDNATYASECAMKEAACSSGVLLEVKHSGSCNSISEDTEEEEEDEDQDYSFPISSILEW
# [16] = target: Fibroblast growth factor 2 (Homo sapiens) (UniProt P09038); assay: FGF2 binders on small-molecule microarrays, primary screen, biochemical, small-molecule microarray, 635/667 nm fluorescence (AID 1133); details: small-molecule microarray binding, FGF2, fluorescence 635/667; higher = more signal
# Fibroblast growth factor 2 (Homo sapiens), sequence (P09038 whole entry, looked up): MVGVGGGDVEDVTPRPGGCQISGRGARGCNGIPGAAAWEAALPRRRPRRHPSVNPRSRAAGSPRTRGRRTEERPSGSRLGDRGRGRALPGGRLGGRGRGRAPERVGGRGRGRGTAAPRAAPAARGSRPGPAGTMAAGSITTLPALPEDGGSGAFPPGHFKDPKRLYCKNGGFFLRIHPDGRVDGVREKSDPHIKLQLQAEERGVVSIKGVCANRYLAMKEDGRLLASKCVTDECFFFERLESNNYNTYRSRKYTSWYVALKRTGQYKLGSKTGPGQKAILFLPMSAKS
# [17] = mitochondrial membrane potential change in A549 cells, profiling panel, cell-based, JC-1 fluorescence, basal, 24 h, 100 nL (AID 1138); details: higher = more signal;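 further: A549 lung adenocarcinoma cells under basal conditions with no added stimulus; test concentration not given here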
# [18] = test system: Lefty1; assay: Lefty1 binders on small-molecule microarrays, primary screen, biochemical, small-molecule microarray, 635/667 nm fluorescence (AID 1139); details: small-molecule microarray binding, fluorescence 635/667; higher = more signal
# [19] = test system: wheat germ agglutinin (Triticum aestivum), Alexa647-labelled; assay: wheat germ agglutinin binders on compound microarrays, profiling panel, artefact control for SMM control-protein annotation, biochemical, small-molecule microarray, 635/667 nm fluorescence (AID 1140); details: WGA-A647 binding, 635 nm fluorescence, higher = more signal;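 further: score merges 667 nm feature emission with signal to noise over triplicate slides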
# [20] = target: Luciferin 4-monooxygenase (Photinus pyralis) (UniProt P08659); assay: firefly luciferase enzyme inhibitors, primary screen, biochemical, luminescence, purified enzyme, 2006 set (AID 1141); details: SteadyGlo luminescence, 30 min, higher = more signal, called active from +8 up or from −8 down;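 further: cell-free assay with purified firefly luciferase at 100 ng per well in PBS; test concentration not given here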
# Luciferin 4-monooxygenase (Photinus pyralis), sequence (P08659 whole entry, looked up): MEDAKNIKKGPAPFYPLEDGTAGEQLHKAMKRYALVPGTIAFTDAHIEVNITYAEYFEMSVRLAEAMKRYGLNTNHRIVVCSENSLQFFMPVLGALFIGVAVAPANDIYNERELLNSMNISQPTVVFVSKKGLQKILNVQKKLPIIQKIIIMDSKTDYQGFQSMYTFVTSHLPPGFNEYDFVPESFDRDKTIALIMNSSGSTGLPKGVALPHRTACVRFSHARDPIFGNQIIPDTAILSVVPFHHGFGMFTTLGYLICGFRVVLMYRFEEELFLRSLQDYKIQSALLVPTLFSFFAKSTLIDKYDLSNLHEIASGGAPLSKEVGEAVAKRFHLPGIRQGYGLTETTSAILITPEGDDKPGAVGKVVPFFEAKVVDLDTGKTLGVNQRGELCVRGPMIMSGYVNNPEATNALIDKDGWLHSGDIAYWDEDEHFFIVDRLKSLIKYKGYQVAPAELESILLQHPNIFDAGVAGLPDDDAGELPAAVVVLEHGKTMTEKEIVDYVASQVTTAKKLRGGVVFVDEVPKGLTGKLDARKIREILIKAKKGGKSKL
Structure (SMILES),composite z-score [1],composite Z-score [2],composite z-score [3],composite z-score [4],composite z-score [5],composite z-score [6],composite z-score [7],composite z-score [8],composite z-score [9],composite z-score [10],composite z-score [11],composite z-score [12],composite z-score [13],composite z-score [14],composite z-score [15],composite z-score [16],z-score [17],composite z-score [18],composite z-score [19],z-score [20]
C[C@H]1CC[C@H]2C(=O)O[C@H](CO)CN2[C@@H]1c1ccc(Br)cc1,0.167,0.436 (inactive),0.0081,-0.124,-0.11,-0.0346,0.0438,0.424,0.229,-0.453,-0.15,0.015,0.638,0.0011,0.0723,0.103,0.69,0.353,-0.004,-0.19 (inactive)
CC(=O)OC[C@H]1O[C@H](CC=NOC(C)CN2CCCCc3nc(C)c(C)cc32)C=C[C@@H]1OC(C)=O (stereo not given in full),0.486,-1.11 (inactive),0.678,0.0312,0.0236,0.511,0.333,1.31,1.33,0.902,0.544,0.819,0.0336,0.495,1.23,0.773,-0.683,1.55,0.73,1.46 (inactive)
COc1ccc(COC(=O)NN=C2C[C@@H](O)[C@@H](O)[C@@H]3[C@@H]4C(=O)N(C(C)(C)C)C(=O)[C@@H]4CC[C@@H]23)cc1,0.584,0.526 (inactive),0.136,-0.167,0.346,0.685,0.31,1.14,0.59,0.632,0.839,0.656,-0.14,0.874,0.542,0.247,-0.367,0.548,0.608,0.137 (inactive)
CC(=O)OC[C@H]1O[C@H](CCON=C(C)CCN2CCCc3nc(C)c(C)cc32)C=C[C@@H]1OC(C)=O,0.159,-0.01 (inactive),0.121,-0.0482,0.416,0.214,0.926,1.29,0.662,0.672,1.22,1.14,0.835,0.441,1.15,0.664,-0.349,0.997,0.0722,0.591 (inactive)
C[C@@H]1CC[C@H]2C(=O)N3[C@@H](CC[C@@H](C)[C@@H]3c3ccc(Br)cc3)C(=O)N2[C@H]1c1ccc(Br)cc1,0.213,-0.119 (inactive),0.0462,0.224,-0.161,0.246,-0.0873,0.31,0.391,0.344,0.0399,-0.0695,-0.104,0.122,0.301,0.13,1.48,0.52,-0.0219,-0.199 (inactive)
CCOC(=O)CCN1C(=O)[C@H]2[C@H]3[C@H](O)[C@H](O)CC(=NO[C@@H]4O[C@H](CO)[C@@H](O)[C@H](O)[C@H]4O)[C@H]3CC[C@H]2C1=O,0.0221,-0.048 (inactive),-0.15,-0.113,0.197,0.174,-0.0363,0.201,0.52,0.487,0.919,0.544,0.068,0.551,0.0489,0.599,-0.658,0.49,-0.104,0.493 (inactive)
CCN(CC)CC(O)CN1CCCCc2nc(C)c(C)cc21 (stereo not given),0.401,-0.336 (inactive),0.0026,-0.195,0.367,0.243,-0.072,0.334,0.468,0.363,1,0.546,-0.0492,0.0982,0.355,0.639,1.09,0.516,0.944,-1.12 (inactive)
CC(=O)OC[C@H]1O[C@H](CC=NOC[C@@H](O)COCc2ccco2)C=C[C@@H]1OC(C)=O,0.037,0.328 (inactive),0.282,-0.0022,-0.287,-0.37,-0.14,0.586,1.46,-0.389,0.526,-0.193,0.0925,-0.629,1.38,1.54,0.548,1.52,-0.327,0.642 (inactive)
COc1ccc(COC(=O)NN=C2C[C@@H](O)[C@@H](O)[C@@H]3[C@@H]4C(=O)N(Cc5ccccc5)C(=O)[C@@H]4CC[C@@H]23)cc1,-0.0233,-0.185 (inactive),-0.0362,-0.182,-0.359,0.275,-0.23,0.389,0.172,0.0738,0.57,0.343,0.0398,-0.113,0.364,0.164,0.485,0.292,-0.0049,0.778 (inactive)
COC(=O)[C@H](C)NC(=O)CC=C[C@@H](C)[C@@H]1C=C[C@H](O)[C@@H](CO)O1,-0.453,-0.0756 (inactive),-0.0932,-0.237,-0.114,-0.346,-0.0681,0.457,1.33,-0.174,0.0816,0.228,-0.118,-0.0588,1.14,1,-0.142,1.39,-0.28,0.374 (inactive)
COC(=O)[C@H](CCSC)NC(=O)CC=C[C@@H](C)CO,-0.245,-0.131 (inactive),-0.0651,-0.143,0.0952,1.42,-0.226,1.29,1.5,0.483,0.293,0.127,0.0533,-0.922,1.1,1.73,-1.08,1.6,-0.701,-0.08 (inactive)
